Bioassay records: PubChem BioAssay, National Center for Advancing Translational Sciences (NCATS)
Hits are enriched below; roughly 3.6% of the tested compounds scored in any of these assays.
Epigenetic reg – Quantitative High-Throughput Screen for Regulators of Epigenetic Control. murine LDR cells, GFP reporter derepression, 30 h. Potency, µM (doses to about 53.9 µM), most hits filed as activators. 280,000 compounds, 0.2% hits; note: nearly all actives have a fitted effect of over 60% in size
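Readout is the number of GFP-expressing murine LDR cells, counted by cytometry following washing. Cells were treated with compound for 30 h at 37 C; the stably integrated CMV-GFP locus is normally silent.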
KDM4E inh – qHTS Assay for Inhibitors of Human Jumonji Domain Containing 2E (JMJD2E). Lysine-specific demethylase 4E (Homo sapiens), B2RXH2. JMJD2E catalytic domain, FDH-coupled NADH fluorescence (FDH is formaldehyde dehydrogenase). Potency, µM (doses to about 57.1 µM), hits mostly inhibitors. 230,000 compounds, 1.6% hits; active = well fitted inhibition curve with a large enough effect, not every such curve was filed as active; inconclusive = small, poorly fitted or top-dose-only effect, or another doubt; inactive = no such curve, though single readings can be large or run the other way; note: nearly all actives have a fitted effect of over 50% in size
Target sequence (B2RXH2 1-337 limits assumed): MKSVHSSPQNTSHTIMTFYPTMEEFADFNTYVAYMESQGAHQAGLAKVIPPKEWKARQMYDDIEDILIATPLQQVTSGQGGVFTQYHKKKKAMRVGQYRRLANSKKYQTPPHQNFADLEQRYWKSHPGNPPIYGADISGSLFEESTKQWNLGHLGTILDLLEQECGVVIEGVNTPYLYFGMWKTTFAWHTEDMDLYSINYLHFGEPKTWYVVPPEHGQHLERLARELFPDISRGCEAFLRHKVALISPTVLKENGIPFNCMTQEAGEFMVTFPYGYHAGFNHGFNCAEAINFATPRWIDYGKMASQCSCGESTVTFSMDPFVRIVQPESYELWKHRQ
NPSR antagonist – qHTS Assay for Antagonists of the Neuropeptide S Receptor: cAMP Signal Transduction; CHO-NPSR cells, cAMP TR-FRET, antagonist mode; Potency, µM (highest dose often 38.3 µM), usual class: inhibitors; 220,000 compounds, 1% hits; Q6W5P4; note: nearly all actives have a fitted effect of over 50% in size
IMPase Li inh – qHTS Assay for Identifying the Cell-Membrane Permeable IMPase Inhibitors: Potentiation with Lithium | CHO-M1 cells, IP1 TR-FRET (IP-One), carbachol + lithium | 210,000 compounds, 0.35% hits | Potency, µM (highest dose often 59.4 µM), most hits filed as inhibitors;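 note: IP1 builds up when IMPase is blocked and the TR-FRET signal falls; nearly all actives have a fitted effect of over 50% in size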
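Steps: plate 2000 CHO-M1 cells per well and culture 16–30 h; add compound and lithium; incubate 30 min, 37C; add d2-IP1 tracer and Eu cryptate anti-IP1 antibody in lysis buffer; read after 10 min at room temperature.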
GCN5L2 inh – qHTS Assay for Inhibitors of GCN5L2 | Histone acetyltransferase KAT2A (Homo sapiens), Q92830 | GCN5L2 HAT assay, ThioGlo1 CoA-SH fluorescence | Potency, µM (doses to about 58.9 µM), usual class: inhibitors | 390,000 compounds, 0.21% hits
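Fluorescence readout, Ex340nm/Em540nm: ThioGlo1 (50uM final) reacts with free CoA thiol released as 20nM GCN5L2 acetylates H3(1-25) peptide (75uM) using acetyl-CoA (70uM). Compound and enzyme sat 15 min beforehand; 20 min room-temperature reaction.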
Sfp inh – qHTS Assay for Inhibitors of Bacillus subtilis Sfp phosphopantetheinyl transferase (PPTase); Potency, µM, most hits filed as inhibitors; Biochemical Sfp PPTase activity, qHTS; 310,000 compounds, 3.5% hits; 4'-phosphopantetheinyl transferase ffp (Bacillus subtilis), Q9F4F7;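 note: the enzyme is Sfp with the accession as filed and its product quenches rhodamine fluorescence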
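Compounds were incubated with enzyme (final 15 nM) for 15 min at room temperature before substrate addition started the reaction. Fluorescence at 525 nm excitation, 598 nm emission was recorded immediately and after 30 minutes.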
Each line names hits and unclear results; the compound was inactive in the other large screens; ! = not confirmed by another sample. Unless noted, calls come from the whole dose curve; as a rule, active = well fitted curve in the direction sought with a large enough effect; inconclusive = small, poorly fitted or top-dose-only effect, or another doubt; inactive = no such curve, though single readings can be large; an effect the other way counts as inactive or inconclusive.

CCCCCCCCCCCCCCCC[N+](C)(C)C	Sfp inh 45µM! (no result: NPSR antagonist)
C/C=C1/C[N@@+]2(C)CC[C@]34C(=C(C=O)[C@H]1C[C@H]32)Nc1ccccc14	Sfp inh inconclusive (no result: KDM4E inh, NPSR antagonist)
COC(=O)C[C@@](O)(CCC(C)(C)O)C(=O)O[C@@H]1C(OC)=C[C@]23CCCN2CCc2cc4c(cc2[C@@H]13)OCO4	GCN5L2 inh inconclusive (no result: Epigenetic reg, KDM4E inh, NPSR antagonist, IMPase Li inh)
Cc1nc2ccccc2cc1C[N+]12CN3CN(CN(C3)C1)C2	none (no result: Epigenetic reg, KDM4E inh, NPSR antagonist, GCN5L2 inh, Sfp inh)
CCOC(=O)C1(CCc2ccccc2)CCN(C2CCSCC2)CC1	KDM4E inh inconclusive, Sfp inh 79µM
O=C1NC(=O)N(Cc2ccccc2)C(=O)/C1=C\c1ccco1	GCN5L2 inh inconclusive
Cc1ccc(N2C(=O)NC(=O)/C(=C\c3cccn3C(C)(C)C)C2=O)cc1	none
CC(=O)c1ccc(OC(C)C)c(Cc2c(O)[nH]c(=S)[nH]c2=O)c1	GCN5L2 inh inconclusive, Sfp inh 22µM
Cc1cc(OC(=O)N(C)C)nn1C(=O)N(C)C	none (no result: Epigenetic reg, KDM4E inh, NPSR antagonist, IMPase Li inh)
C=CCN1C(=O)NC(=O)/C(=C/c2ccc(N(C)C)c(Br)c2)C1=O	Sfp inh 50µM
CCCCCc1nc2c(c(=O)c3ccccc3n2C)c(=O)n1C1CCCCCC1	NPSR antagonist 10µM, Sfp inh 40µM
CO/C1=C\C(C)=C\[C@@H](C)[C@@H](O)[C@@H](C)C/C(C)=C/C=C/[C@H](OC)[C@@H]([C@@H](C)[C@@H](O)[C@H](C)[C@@]2(O)C[C@@H](O)[C@H](C)C(C(C)C)O2)OC1=O (stereo partly specified)	none (no result: Epigenetic reg, KDM4E inh, NPSR antagonist, IMPase Li inh)
CCOC(=O)C1(CCCc2ccccc2)CCN(C2CCCC2)CC1	none
N#CC(C#N)=NNc1ccc(OC(F)(F)F)cc1	GCN5L2 inh inconclusive, Sfp inh inconclusive (no result: NPSR antagonist)
COc1ccc(CN2C(=O)NC(=O)/C(=C/c3ccoc3)C2=O)cc1	GCN5L2 inh inconclusive, Sfp inh inconclusive (no result: IMPase Li inh)
CC(=O)O[C@@H]1C[C@@]2(C)C(c3ccoc3)C[C@H]3O[C@]32[C@]2(C)C(=O)C(O)=C3C(C)(C)C(=O)C=C[C@]3(C)C12 (stereo partly specified)	none (no result: NPSR antagonist, GCN5L2 inh)
O=C(O)C[O][Sb][O]CC(=O)O	none (no result: Epigenetic reg, KDM4E inh, NPSR antagonist, GCN5L2 inh, Sfp inh)
CC(=O)[C@H]1CC[C@H]2C3CC[C@H]4C[C@](C)(O)CC[C@]4(C)C3CC[C@]12C (stereo partly specified)	none (no result: Epigenetic reg, KDM4E inh, NPSR antagonist, IMPase Li inh)
Cc1cc(C)cc(N2C(=O)NC(=O)/C(=C\C=C\c3ccco3)C2=O)c1	NPSR antagonist 10µM, Sfp inh 45µM
Cn1c(=O)c2[nH]cnc2n(C)c1=O.[CH2-][C@H](Cc1cccc2cc(C(=O)O)c(=O)oc12)OC.[Hg].[OH-]	none (no result: Epigenetic reg, KDM4E inh, NPSR antagonist, GCN5L2 inh, Sfp inh)
COc1ccc2c3c1OC1C[C@@H](O)C=C[C@@]31CCN(C)C2 (stereo partly specified)	none (no result: NPSR antagonist)
CCN(CC)C(=O)c1ccc2c(c1)C1C=CCC1C(C(=O)O)N2 (stereo unspecified)	Sfp inh 11µM (no result: Epigenetic reg, KDM4E inh, NPSR antagonist, IMPase Li inh)
FC(F)(F)c1ccc2c(c1)N(CCCN1CCN(CCCl)CC1)c1ccccc1S2	KDM4E inh inconclusive, NPSR antagonist 7.9µM, Sfp inh 50µM
N#CS.N=C=S.N=C=S.[Cu].[NH2-].[NH2-].[NH2-].[NH2-].c1ccc2ncccc2c1	none (no result: Epigenetic reg, KDM4E inh, NPSR antagonist, GCN5L2 inh, Sfp inh)
C=CCN1C(=O)NC(=O)/C(=C/c2ccoc2)C1=O	none
C[C@@H]1NCCc2cc(O)c(O)cc21	KDM4E inh 11µM, Sfp inh inconclusive (no result: NPSR antagonist)
COP(=S)(OC)Oc1ccc(Sc2ccc(OP(=S)(OC)OC)cc2)cc1	GCN5L2 inh inconclusive, Sfp inh 40µM (no result: Epigenetic reg, KDM4E inh, NPSR antagonist, IMPase Li inh)
CSc1ncc(/C=C2/C(=O)NC(=O)N(c3ccc(Cl)cc3)C2=O)cn1	KDM4E inh inconclusive, Sfp inh 56µM
CC(C)c1ccc(N2C(=O)NC(=O)/C(=C/C=C/c3ccco3)C2=O)cc1	NPSR antagonist 6.3µM, GCN5L2 inh inconclusive
CCOc1ccc(N2C(=O)NC(=O)/C(=C/c3cnc(SC)nc3)C2=O)cc1	KDM4E inh 35µM, Sfp inh 28µM
COc1cccc2c1C13CC[N+]4(CC5CC5)CO[C@]1(CCC(=O)C3)C4C2	none (no result: KDM4E inh, NPSR antagonist)
